Source: PubChem BioAssay (several laboratories)
Rows were chosen to be rich in hits. Some 0.72% of all compounds tested hit in one or more screens of this group.
Neddyl block – inhibitors of human cullin neddylation; AID 651699; calls only at 25 µM; 0.58% of 360,000 active; TR-FRET cullin neddylation, biochemical; P61081+Q13564; in the data active = inhibition above about 36%
Target sequence (P61081 whole entry, looked up): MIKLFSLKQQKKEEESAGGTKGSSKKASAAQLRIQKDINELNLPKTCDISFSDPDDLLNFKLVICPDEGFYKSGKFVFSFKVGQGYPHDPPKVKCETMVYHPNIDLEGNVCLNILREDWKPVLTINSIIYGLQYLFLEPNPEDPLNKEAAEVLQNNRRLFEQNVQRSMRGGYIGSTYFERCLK
Target sequence (Q13564 whole entry, looked up): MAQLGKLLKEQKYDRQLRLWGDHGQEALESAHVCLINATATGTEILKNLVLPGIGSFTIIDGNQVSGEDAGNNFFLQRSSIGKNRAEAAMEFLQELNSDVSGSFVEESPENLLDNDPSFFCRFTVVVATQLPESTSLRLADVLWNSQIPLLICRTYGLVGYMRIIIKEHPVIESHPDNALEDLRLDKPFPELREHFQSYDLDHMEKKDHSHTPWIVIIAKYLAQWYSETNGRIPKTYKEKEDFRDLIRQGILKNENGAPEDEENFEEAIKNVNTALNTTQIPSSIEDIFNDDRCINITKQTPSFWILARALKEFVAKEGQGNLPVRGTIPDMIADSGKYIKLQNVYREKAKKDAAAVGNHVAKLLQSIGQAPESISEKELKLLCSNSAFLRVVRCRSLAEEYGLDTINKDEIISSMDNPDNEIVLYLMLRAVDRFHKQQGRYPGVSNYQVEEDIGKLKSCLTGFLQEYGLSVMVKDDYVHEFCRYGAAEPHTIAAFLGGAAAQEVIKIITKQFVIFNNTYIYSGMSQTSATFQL
PKA-R2B activ – activators of human PKA-R2B complex. P22694+P31323. PKA-R2B holoenzyme dissociation, Cy5-IP20 fluorescence polarization; R2B truncated from residue 108, S112A mutant; 0% DMSO only, 100% 113 µM cGMP. activation, % at 11.4 µM. 0.079% of 340,000 active;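 active = activation above a cutoff set at the mean over all compounds plus 3 SD, cut at about 18% in these data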;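 note: higher means more holoenzyme dissociation and a rise in polarization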
PolyA inh – blocks polyadenylation in yeast reporter cells | S. cerevisiae SKY197-pL101 polyadenylation reporter, beta-gal luminescence; efflux-impaired pdr1/pdr3 knockout yeast; score 100 = 6 SD above DMSO | activity score, % at 12 µM | 0.02% of 300,000 active | AID 1875;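 active = lowest replicate activity score at least 50, where 100 means six control SD above control mean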;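 note: yeast exposed to compound for 9 h at 30 °C; higher score means more reporter readthrough which indicates perturbed polyadenylation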
PKA-R1A activ – PKA-R1A complex activation. 0.083% of 340,000 active. activation, % at 11.4 µM. P00514+P68181. PKA-R1A dissociation, Cy5-IP20 fluorescence polarization; scaled: DMSO 0%, 113 µM cGMP 100%;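 active = percent activation above the mean of all tested compounds plus 3 SD, cut at about 19% in these data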;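 note: higher means more PKAc released from R1A so a rise in polarization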
R1A FP artifact – fluorescence polarization artifact in PKA-R1A activator counter-screen | shares compounds with PKA-R1A activ | Cy5-IP20 peptide alone, fluorescence polarization artifact counterscreen | activation, % at 11.4 µM | 7% of 280 active;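 active = mean activation over triplicate runs exceeds the adjusted cutoff derived for the parent primary screen, cut at about 19% in these data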;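 note: no PKA protein present so any polarization rise reflects compound interference; 0% = tracer peptide mix alone and 100% = mix with added PKA catalytic subunit; higher means stronger polarization artifact and likely false positive in parent screen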
PKA-R1A act conf – PKA-R1A complex activation, confirmation | Cy5-IP20 fluorescence polarization, PKA-R1A holoenzyme dissociation | AID 504800 | activation, % at 11.4 µM | shares compounds with PKA-R1A activ | 9% of 280 active;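 active = mean activation over replicate wells exceeds the adjusted hit threshold taken from the earlier primary screen, cut at about 20% in these data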;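 note: 0% = holoenzyme mix with DMSO only and 100% = cGMP-activated control wells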
The depositor's hits bear a star; i = inactive; ? = inconclusive; · = not tested or not shown.

SMILES | Neddyl block | PKA-R2B activ | PolyA inh | PKA-R1A activ | R1A FP artifact | PKA-R1A act conf
CC(C)(C)C(=O)NCc1ccc(C(=O)CSc2nnc(C3CC3)n2C2CC2)s1 | i | 0 | · | 20* | -2 | 0
CC(CCC(=O)O)C1CC[C@@]2(C)C3C(=O)CC4C(C)(C)C(O)CC[C@]4(C)C3C(=O)C[C@]12C (stereo not given in full) | i | 6 | 7 | 20* | 8 | 4
Cc1ccc(NC(=O)CSc2nc3ccccc3c(=O)n2CC2CCCO2)cc1 (stereo not given) | i | 3 | -1 | 19* | -4 | 3
O=C(NCc1ccccc1)c1cccc(NC(=O)c2ccco2)c1 | i | 5 | 6 | 22* | 10 | 7
Cc1cc(Nc2ccccc2)c2c([N+](=O)[O-])cc(C)c(C)c2n1 | i | -17 | 0 | -10 | · | ·
Clc1ccc(-n2ncc3c(N4CCCCCC4)ncnc32)cc1 | i | -2 | 14 | -14 | · | ·
COc1ccccc1N1CCN(C(=O)CNS(=O)(=O)c2ccc(Br)s2)CC1 | i | -3 | -4 | 2 | · | ·
Cc1nc2cc(-c3ccc(Cl)cc3)nn2c(C)c1CCC(=O)NCc1ccco1 | · | 10 | 0 | 25* | 1 | -2
CCCn1cnc2c1c(=O)n(CCCCC(C)=O)c(=O)n2C | i | -7 | -10 | 6 | · | ·
Cn1c(SCC(=O)Nc2nnc(-c3ccccc3)o2)nnc1C1CC1 | i | 2 | 3 | 19* | 2 | 1
C#CCOCCOCCOCCNc1nc(N2CCN(C(=O)[C@H]([C@@H](C)CC)n3cc([C@@H](N)CC(C)C)nn3)CC2)nc(N2CCN(C(=O)[C@H](CCCCN)n3cc([C@@H](N)CO)nn3)CC2)n1 | i | 0 | 25 | 20* | 5 | 1
O=C(Nc1ccc(N2CCN(c3ccc(O)cc3)CC2)cc1)Oc1ccccc1 | i | 16 | -17 | 20* | 15 | 17
C/C(O)=C(\N=Nc1cc(C)ccc1O)C(N)=O | i | · | -23 | · | · | ·
COC(=O)C1CCN(c2nc3ccccc3nc2C(C#N)C(=O)NCCc2ccccc2)CC1 (stereo not given) | i | -5 | 6 | 5 | · | ·
NCCC(=O)NC[C@H]1O[C@@H](n2cnc3c(N)ncnc32)[C@H](O)[C@@H]1O | i | 0 | · | -6 | · | ·
CC(C)(C)C(=O)Cn1ncc(N2CCOCC2)c(Br)c1=O | i | -7 | 3 | 6 | · | ·
[O-][n+]1ccccc1SCc1ccccc1 | i | 3 | 22 | 19* | 2 | 3
CC(C)N(CC(=O)Nc1ccc(Cl)cc1C(F)(F)F)C(=O)CCl | i | -3 | 0 | 19* | 5 | 2
Cc1ccc(CNC(=O)CN(c2ccc(Cl)cc2)S(C)(=O)=O)cc1 | i | -13 | -1 | 21* | 3 | 0
O=C(CSc1nc2c(c(C(F)(F)F)n1)CCc1ccccc1-2)NCc1ccco1 | i | 1 | 40 | 8 | · | ·
COc1cc2c(cc1OC)CN(C(=O)C(CCSC)NS(=O)(=O)c1ccc(C)cc1)CC2 (stereo not given) | i | -10 | 7 | 20* | -1 | -2
N#Cc1c(N)n(CCCN2CCOCC2)c2nc3ccccc3nc12 | · | 11 | · | 4 | · | ·
COc1ccc(OC)c(NC(=O)c2ccc(NC3=NC4CS(=O)(=O)CC4S3)cc2)c1 (stereo not given) | i | 0 | 3 | -2 | · | ·
CCOc1ccc(-c2nnn(CCC(=O)O)n2)cc1OC | i | -7 | ? | 19* | 1 | -1
CCOC(=O)c1c(NC(=O)CCC(=O)O)sc2c1CCCCC2 | i | 0 | -14 | 20* | 3 | 9
Cc1ccc(C)c2c(N)c3c(nc12)CCCCC3 (tested in a mixture with another compound) | i | 0 | 3 | -5 | · | ·
COc1ccc(-c2[nH]n(-c3ccc([N+](=O)[O-])cc3)c(=O)c2C=NCC2CCCO2)cc1 (stereo not given) | i | 10 | -7 | 20* | 4 | 2
Cc1cc(NC(=O)COc2ccccc2C)ccc1NC(=O)c1ccco1 | i | 4 | -6 | -1 | · | ·
O=C(CCC(=O)c1ccccc1)Nc1ccc(C(=O)O)cc1 | i | -1 | -1 | 19* | 1 | -1
O=C(COc1ccc2c3c(c(=O)oc2c1)CCC3)NCCN1CCOCC1 | i | 1 | 5 | -8 | · | ·
